Records with an inconclusive call do not appear. Active and inactive are the calls of the source. Calls come from the whole dose curve; as a rule, active = well fitted inhibition curve with a large enough effect; inconclusive = small, poorly fitted or top-dose-only effect; inactive = no such curve, though single readings can be large or run the other way.
biological target: Luciferin 4-monooxygenase (Photinus pyralis) (UniProt P08659); experiment: FLuc inhibitory activity for the follow-up compounds in a biochemical assay with Km concentrations of substrate; settings: purified FLuc, Km substrates, luminescence; series mostly up to 57.5 µM
Sequence (P08659 whole entry, looked up): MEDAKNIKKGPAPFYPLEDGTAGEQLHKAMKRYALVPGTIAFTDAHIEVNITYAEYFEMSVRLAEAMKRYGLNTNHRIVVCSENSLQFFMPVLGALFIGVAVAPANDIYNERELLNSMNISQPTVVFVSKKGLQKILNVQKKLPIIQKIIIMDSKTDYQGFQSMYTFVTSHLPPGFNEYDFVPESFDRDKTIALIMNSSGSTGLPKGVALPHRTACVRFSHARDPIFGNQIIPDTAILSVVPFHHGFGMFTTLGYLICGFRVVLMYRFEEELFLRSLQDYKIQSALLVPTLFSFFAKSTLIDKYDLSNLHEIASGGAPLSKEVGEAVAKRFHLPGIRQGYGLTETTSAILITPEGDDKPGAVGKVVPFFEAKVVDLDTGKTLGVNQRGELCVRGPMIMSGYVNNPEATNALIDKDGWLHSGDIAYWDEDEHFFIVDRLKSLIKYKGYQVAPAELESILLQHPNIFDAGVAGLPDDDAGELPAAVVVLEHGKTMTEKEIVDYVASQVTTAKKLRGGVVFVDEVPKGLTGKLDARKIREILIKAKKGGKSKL
From the text: NCGC Assay Overview: Firefly (Photinus pyralis) luciferase is one of the most commonly used transcriptional reporters. It is considered one of the more dynamically responsive reporters - that is, responsive to changes in reporter transcription - as it requires no post-translational modifications and is enzymatically active directly after protein synthesis (Wood, 1998). With no endogenous expression in mammalian cells and without the requirement of external excitation, it offers very little background signal, thus generally providing excellent signal to background for most assays. Previous profiling work to determine the prevalence of compounds that affect FLuc enzymatic activity (PubChem AID 411) identified that ~3% of the MLSMR library (then at ~72K) inhibited FLuc. […] Of the compounds identified in this profile that inhibited FLuc, 151 compounds were selected for further analysis, in an effort to better understand their mode of inhibiting FLuc. The assay described here confirms the FLuc inhibitory activity of the 151 compounds.
NCGC Assay Protocol Summary: Reagents: 50mM Tris acetate, pH 7.5; 10mM Mg acetate; 10uM D-luciferin (Sigma #L9504); 10uM ATP; 0.01% Tween-20; 0.05% BSA; 10nM P. pyralis luciferase (Sigma #L9506) Control compounds used were two known firefly luciferase inhibitors (3-(5-(3-chlorophenyl)-1,2,4-oxadiazol-3-yl)benzoic acid and 5-(2-fluorophenyl)-3-phenyl-1,2,4-oxadiazole), and DMSO. Three microliters containing firefly luciferase substrates in buffer (final concentrations: 50mM Tris acetate, pH 7.5, 10mM Mg acetate, 0.01% Tween-20, 0.05% BSA, 10uM D-luciferin, and 10uM ATP) are dispensed into each well of a Greiner white, solid-bottom 1536-well format plate using a flying reagent dispenser (FRD). These assay plates were then treated with 23nL of compound or DMSO using a Kalypsys pin tool, which allows for delivery of a 12-point intraplate titration of each compound to the assay plate (quantitative HTS), with a final compound concentrations ranging from approximately ~60uM to 0.3nM. One microliter of firefly luciferase in 500mM Tris-acetate buffer was then delivered by FRD to each well for a final enzyme concentration of 10nM. Luciferase activity was then measured using a ViewLux CCD imager (PerkinElmer), with an average exposure time of 2-30 seconds (2X binning, medium/high gain).

Compound	Potency
COc1ccc(C(=O)Nc2ccccc2C(=O)Nc2ccccc2C(=O)O)cc1	0.58 µM (active)
Nc1ccc(-c2nc3ccc(C(=O)O)cc3s2)cc1	0.0073 µM (active)
COc1cc(C(=O)Nc2cc(C)c(O)c(-c3nc4ccccc4s3)c2)cc(OC)c1OC	inactive
CCOc1ccc2nc(NC(=O)c3ccccc3)sc2c1	0.326 µM (active)
O=C(Cc1ccccc1)Nc1ccc(C(=O)Nc2ccccc2C(=O)O)cc1	20.6 µM (active)
Cc1ccc(S(=O)(=O)N2CCOCC2)cc1C(=O)Nc1ccccc1C(=O)O	inactive
CC(C)c1ccc(-c2nc3ccccc3s2)cc1	0.0291 µM (active)
Nc1ccccc1C(=O)Nc1cccc(C(=O)O)c1	2.06 µM (active)
O=C(O)c1cccc(NC(=O)c2ccccc2NC(=O)c2ccccc2F)c1	18.3 µM (active)
O=C(Nc1ccccc1C(=O)O)c1ccc(NC(=O)C2CC2)cc1	2.59 µM (active)
O=C(Nc1cccc(-c2nc3ccccc3s2)c1)c1cc(-n2cnnc2)ccc1Cl	11.6 µM (active)
Cc1ccc(S(=O)(=O)N2CCN(C(=O)c3ccccc3-c3nc4ccccc4s3)CC2)c(C)c1	inactive
Cn1c(N/N=C/c2cc3ccccc3nc2Cl)nc2ccccc21	0.058 µM (active)
CN(C)c1cccc(C(=O)Nc2ccc(-c3nc4ccccc4s3)cc2)c1	2.91 µM (active)
O=C(Nc1ccccc1C(=O)O)c1ccc(Cl)c(S(=O)(=O)N2CCOCC2)c1	8.19 µM (active)
O=C(O)c1ccc(NC(=O)c2ccccc2NC(=O)c2ccccc2Br)cc1	23.1 µM (active)
CC(C)Oc1ccc(C(=O)Nc2ccc(-c3nc4ccccc4s3)cc2)cc1	inactive
COc1c(C)cccc1C(=O)Nc1ccc(-c2nc3ccccc3s2)c(Cl)c1	inactive
Cc1ccc(C(=O)Nc2cccc(C(=O)O)c2)cc1S(=O)(=O)N1CCCCC1	0.0651 µM (active)
Nc1ccc(-c2nc3cc(N)ccc3s2)cc1	0.819 µM (active)

Compound	Potency
Cc1ccc(C(=O)Nc2cccc(C(=O)O)c2)cc1S(=O)(=O)N1CCCC1	0.058 µM (active)
Nc1ccc2nc(-c3ccc(O)cc3)sc2c1	0.41 µM (active)
O=C(Nc1c(Cl)cc(Cl)cc1-c1nc2ccccc2s1)c1ccc(Br)o1	inactive
O=S(=O)(c1ccc(-c2nc3ccccc3s2)cc1)N1CCCC1	inactive
Cc1c(NC(=O)c2cccs2)cccc1-c1nc2ccccc2s1	4.11 µM (active)
O=C(Nc1ccccc1-c1nc2ccccc2s1)c1cccnc1	inactive
CC(=O)Oc1ccc(C(=O)Nc2ccccc2C(=O)Nc2ccc(C(=O)O)cc2)cc1	5.8 µM (active)
CCOc1ccc2nc(NC(=O)c3ccccn3)sc2c1	0.517 µM (active)
COc1ccc(CC(=O)Nc2cccc(C(=O)Nc3ccccc3C(=O)O)c2)cc1OC	41.1 µM (active)
COc1cc(OC)cc(C(=O)Nc2ccc(-c3nc4ccccc4s3)c(C)c2)c1	inactive
CCOc1ccc2nc(NC(=O)Cc3cccs3)sc2c1	10.3 µM (active)
C/C(=N\NC(=O)c1ccccc1NC(=O)c1ccc(Cl)cc1)c1ccncc1	0.0116 µM (active)
Cc1ccc2nc(-c3ccc(N)cc3)sc2c1	0.0819 µM (active)
Cc1ccc(C(=O)Nc2ccc(C(=O)O)cc2)cc1S(=O)(=O)NCc1ccccc1	inactive
COc1ccc2nc(NC(=O)c3cnccn3)sc2c1	2.91 µM (active)
Nc1ccc(-c2nc3ccc(N)cc3s2)cc1	0.326 µM (active)
CCn1c(C)nc2cc(-c3nc4n(n3)Cc3ccccc3-4)ccc21	0.0231 µM (active)
CC(=O)Nc1cccc(-c2nc3ccccc3s2)c1C	23.1 µM (active)
O=C(O)c1ccccc1NC(=O)c1ccccc1Nc1ccccc1	18.3 µM (active)
COc1ccc(C(=O)Nc2ccccc2C(=O)N/N=C/c2ccc(O)c(OC)c2)cc1	0.0037 µM (active)

From PubChem BioAssay AID602357 (National Center for Advancing Translational Sciences (NCATS), 2012)
